{"source": "PubChem BioAssay (NCATS)", "note": "Results filed as inconclusive are left out. Where a call stands in place of a potency, no number is given. Calls of active or inactive are those of the source. Calls follow the shape of the dose curve; as a rule, active = well fitted cell-killing curve with a large enough effect; inconclusive = small, poorly fitted or top-dose-only effect; inactive = flat fitted curve, though single readings scatter.", "data": [{"assay": "Cell Viability - LYMP2-002 (AID 977);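 also: compound exposure lasted 24 h at 37 °C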", "conditions": "LYMP2-002 lymphoblastoid cell viability, qHTS; series mostly up to 92.2 µM", "source_text": "NIH Chemical Genomics Center [NCGC]\nNIH Molecular Libraries Screening Centers Network [MLSCN]\nNational Institutes of Environmental Health Sciences [NIEHS]\nNational Toxicology Program [NTP]\nWe have developed a 1536-well cell-based assay for quantitative high throughput screening (qHTS) against a number of cell lines to determine in vitro cytotoxicity of small molecules. This particular assay uses a human lymphoblastoid cell line (LYMP2-002) purchased from Coriell Institute for Medical Research.\nNCGC Assay Protocol Summary:\nThe CellTiter-Glo luminescent cell viability assay (Promega) is a homogeneous method to measure the number of viable cells in culture. The end point readout of this assay is based on quantitation of intracellular ATP, an indicator of metabolic activity, using the luciferase reaction. Luciferase catalyzes the oxidation of beetle Luciferin to oxyluciferin and light in the presence of ATP. The luminescent signal is proportional to amount of ATP present.\nUsing the CellTiter-Glo luminescent cell viability assay, the amount of cellular ATP was measured in the lymphoblastoid cell line with complete culture medium following compound treatment for 24 hours. The assay was performed in opaque white Kalypsys 1536-well plates. In the screen, tetraoctylammonium bromide was used as positive control. Library compounds were measured for their ability to cause acute toxicity in the cell line, as reflected by a decrease in intracellular ATP levels, in a concentration-dependent manner. […] AC50 values were determined from concentration-response data modeled with the standard Hill equation.\nqHTS protocol for CellTiter Glo lymphoblastoid cellular assay\n[Step] [Parameter] [Value] [Description]\n1. Reagent; 5 uL; 2500 lymphoblastoid cells/well\n2. Time; 5 hr; 37 C incubation\n4. Controls; 23 nL; Tetraoctylammonium bromide 6.4pM to 92 uM\n5. Time; 24 hr; 37 C incubation\n6. Reagent; 5 uL; CellTiter Glo reagent\n7. Time; 30 min; Room Temperature\n8. Detection; Luminescence; Viewlux plate reader\nKeywords: cell viability, cytotoxicity, lymphoblastoid cell line, luminescence, NTPHTS, NTPHTS_NCGC, NIEHS, DSSTox, MLSMR, MLSCN, NIH Roadmap, qHTS, NCGC", "values": [{"smiles": "CC(C)(C)c1ccc(OCC2CO2)cc1", "note": "(stereo not given)", "Potency": "inactive"}, {"smiles": "CCC(=O)/C=C/C1C(C)=CCCC1(C)C", "note": "(stereo not given)", "Potency": "inactive"}, {"smiles": "O=C1OC(=O)c2c(Cl)c(Cl)c(Cl)c(Cl)c21", "Potency": "inactive"}, {"smiles": "CCCCC(CC)CO", "note": "(stereo not given)", "Potency": "inactive"}, {"smiles": "C=CCCCC", "Potency": "inactive"}, {"smiles": "O=C(O)c1ccc(Cl)c(Cl)c1", "Potency": "inactive"}, {"smiles": "Cc1ccc(N(C)C)cc1", "Potency": "inactive"}, {"smiles": "NC(=O)/N=N/C(N)=O", "Potency": "inactive"}, {"smiles": "C/C=C1\\CC2C=CC1C2", "note": "(stereo not given)", "Potency": "inactive"}, {"smiles": "COC(=O)CC#N", "Potency": "inactive"}, {"smiles": "O=[N+]([O-])c1cccc(C(F)(F)F)c1", "Potency": "inactive"}, {"smiles": "CSc1ccc(C=O)cc1", "Potency": "inactive"}, {"smiles": "Cc1ccc2oc(=O)ccc2c1", "Potency": "inactive"}, {"smiles": "CNC(=O)c1ccccc1", "Potency": "inactive"}, {"smiles": "CC(=O)OCc1ccco1", "Potency": "inactive"}, {"smiles": "Nc1cccc2c(=O)[nH][nH]c(=O)c12", "Potency": "inactive"}, {"smiles": "O=C1OC(=O)c2c(Br)c(Br)c(Br)c(Br)c21", "Potency": "inactive"}, {"smiles": "CC(C)=C1CCC(C)CC1=O", "note": "(stereo not given)", "Potency": "inactive"}, {"smiles": "Nc1cccc(C(F)(F)F)c1", "Potency": "inactive"}, {"smiles": "C=C(C)C(=O)OCC(C)C", "Potency": "inactive"}, {"smiles": "Nc1cccc(S(=O)(=O)O)c1", "Potency": "inactive"}, {"smiles": "CCC(C)=O", "Potency": "inactive"}, {"smiles": "O=C(O)c1cccc([N+](=O)[O-])c1", "Potency": "inactive"}, {"smiles": "c1ccc2n[nH]nc2c1", "Potency": "inactive"}, {"smiles": "O=C(O)c1ccc(C(=O)O)cc1", "Potency": "inactive"}, {"smiles": "CCCCCCCCCCCCOCC1CO1", "note": "(stereo not given)", "Potency": "inactive"}, {"smiles": "Nc1cc(Cl)c(N)c(Cl)c1", "Potency": "inactive"}, {"smiles": "O=[N+]([O-])c1cc(C(F)(F)F)ccc1Cl", "Potency": "inactive"}, {"smiles": "CCC(O)C(C)(C)C", "note": "(stereo not given)", "Potency": "inactive"}, {"smiles": "C=Cc1ccccc1C=C", "Potency": "inactive"}, {"smiles": "C(=C/c1ccccc1)/c1ccccc1", "Potency": "inactive"}, {"smiles": "CC/C=C1/OC(=O)c2ccccc21", "Potency": "inactive"}, {"smiles": "[O-]/[N+](=N\\O)c1ccccc1", "Potency": "inactive"}, {"smiles": "CC(C)N(C)C", "Potency": "inactive"}, {"smiles": "Cc1ccccc1C=O", "Potency": "inactive"}, {"smiles": "CCCCN(CCO)CCCC", "Potency": "inactive"}, {"smiles": "C=Cc1ccc(C=C)cc1", "Potency": "inactive"}, {"smiles": "CCN(CC)c1cccc(O)c1", "Potency": "inactive"}, {"smiles": "C=CCOC(=O)COCCC(C)C", "Potency": "inactive"}, {"smiles": "NS(=O)(=O)O", "Potency": "inactive"}]}]}
